PubChem BioAssay (NCI)
Compounds without any hit were thinned out: in the full panel of roughly 83,000, 20% have a hit.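 A percent growth of 40 corresponds to 60% growth inhibition; 0 means no net growth; -100 means all cells died. Active threshold: below 10.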 Unmarked numbers belong to inactive results. Activity calls are given as the source filed them.

How the values were obtained:
Assay in all cases: NCI-60 one-dose screen, 48 h (100 = growth as untreated, 0 = no growth, -100 = all killed)
Conditions in all cases: 10 µM unless noted
[1] = tested on: HCT-15 colon
[2] = tested on: HT29 colon
[3] = tested on: SNB-75 CNS
[4] = tested on: SNB-19 CNS
[5] = tested on: U251 CNS
[6] = tested on: PC-3 prostate
[7] = tested on: SK-MEL-5 melanoma
[8] = tested on: UACC-62 melanoma
[9] = tested on: LOX IMVI melanoma
[10] = tested on: SK-MEL-28 melanoma
[11] = tested on: SK-MEL-2 melanoma
[12] = tested on: EKVX NSCLC
[13] = tested on: SN12C renal
[14] = tested on: UO-31 renal
[15] = tested on: TK-10 renal
[16] = tested on: ACHN renal
[17] = tested on: CAKI-1 renal
[18] = tested on: A498 renal
[19] = tested on: CCRF-CEM leukemia
[20] = tested on: MOLT-4 leukemia

SMILES | growth [1] | growth [2] | growth [3] [%] | growth [4] [%] | growth [5] | growth [6] | growth [7] | growth [8] | growth [9] | growth [10] [%] | growth [11] [%] | growth [12] [%] | growth [13] | growth [14] | growth [15] | growth [16] | growth [17] | growth [18] | growth [19] | growth [20]
Clc1cccc(CNc2c3ccccc3nc3ccccc23)c1 | 14% | 8.62% (active) | 68.7 | 26.4 | 22.7% | 23.5% | 66.2% | 52.6% | 1.75% (active) | 66.2 | 77.3 | 27.2 | 23.6% | 16% | 52.1% | 15.7% | 28.2% | -3.08% (active) | 18.1% | 1.13% (active)
COc1cc(C2CC(=O)Nc3c2cnn3C)cc(OC)c1OC (stereo not given) | 107% | 105% | 92 | 108 | 100% | 108% | 105% | 106% | 106% | 119 | 113 | 119 | 114% | 90.7% | 117% | 108% | 106% | 113% | 114% | 102%
CCCCCCCC/C=C/CCCCCCCC1=NC(C)(C)CN1c1ccccc1 | 80.5% | 66.8% | 90 | 87.8 | 84.5% | 64% | 92.4% | 75.2% | 85.3% | 103 | 92.6 | 105 | 95.5% | 61.7% | 118% | 101% | 90.1% | 105% | 64.2% | 85.7%
O=C(CCl)N1c2ccccc2Oc2ccc3ccccc3c21 | -81.1% (active) | -49.8% (active) | 22.1 | 24.5 | -64.3% (active) | 6.63% (active) | 3.7% (active) | -0.259% (active) | -81.1% (active) | 53.8 | 20.2 | 59.1 | -57.6% (active) | -92.1% (active) | -9.22% (active) | -95.9% (active) | -45.6% (active) | 110% | 0.604% (active) | -4.23% (active)
c1ccc(CCn2cccc2)nc1 | 119% | 114% | 95.1 | 105 | 103% | 98.9% | 109% | 97.9% | 98.6% | 118 | 101 | 107 | 102% | 94.3% | 99.7% | 104% | 91.1% | 105% | 105% | 18.7%
CN(C)c1ccc(/C=C\c2cccc[n+]2C)cc1 | 104% | 34.4% | 70.1 | 31.8 | 33% | 11% | 24.2% | 81.3% | 50% | 56.6 | 75.6 | 23 | 52.2% | 59.5% | 67.2% | 77.3% | 42.1% | 13.4% | 49.6% | 74.4%
